For 14 sequences, binding signal results are on record in article PMC4242493, “Sequence specificity incompletely defines the genome-wide occupancy of Myc”.

The assay deals with Myc;MaxL (Homo sapiens;Homo sapiens, UniProt P01106-1;P61244 1-439;1-160, |). The assay can be described thus: universal protein-binding microarray (PBM); PBS-based mixture, 10 nM His-tagged protein dimer, 2% milk, 200 ng/uL BSA, 50 ng/uL salmon testes DNA, 0.02% TX-100; detection with Alexa 488 anti-His antibody;; high values mean tight binding.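 Also: fluorescence intensity normalized to that of the highest-ranked 8-mer.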 Particulars: protein: recombinant;recombinant; tags: C-terminal His-tag (pET21a);C-terminal His-tag (pET21a); copies: 1;1; dsDNA, one strand shown.
Sequence of Myc;MaxL (P01106 16-454, chain 1 of 2): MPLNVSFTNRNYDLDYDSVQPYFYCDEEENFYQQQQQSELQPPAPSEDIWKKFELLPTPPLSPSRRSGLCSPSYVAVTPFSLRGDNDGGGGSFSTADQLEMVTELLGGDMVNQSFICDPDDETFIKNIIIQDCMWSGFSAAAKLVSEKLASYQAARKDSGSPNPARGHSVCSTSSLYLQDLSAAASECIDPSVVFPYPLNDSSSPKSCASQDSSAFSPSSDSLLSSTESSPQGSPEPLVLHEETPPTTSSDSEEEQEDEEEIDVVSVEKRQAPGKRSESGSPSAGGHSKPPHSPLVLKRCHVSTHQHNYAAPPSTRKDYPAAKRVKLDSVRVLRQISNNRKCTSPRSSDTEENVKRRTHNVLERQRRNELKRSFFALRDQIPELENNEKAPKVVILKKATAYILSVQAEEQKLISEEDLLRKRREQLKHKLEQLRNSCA
Sequence of Myc;MaxL (P61244 whole entry, chain 2 of 2): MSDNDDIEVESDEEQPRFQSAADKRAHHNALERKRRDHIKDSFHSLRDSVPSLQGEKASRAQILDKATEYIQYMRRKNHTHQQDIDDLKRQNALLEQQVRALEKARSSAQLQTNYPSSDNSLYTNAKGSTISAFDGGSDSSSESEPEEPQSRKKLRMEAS

Consider CCACGTGC, for which the binding signal is 0.978 normalized occupancy.

Take CACGTGTC: the binding signal came out at 0.761 normalized occupancy.

CACGTGGA: the binding signal came to 0.81 normalized occupancy.

Take CACGTGGC: the binding signal came to 0.927 normalized occupancy.

On to ACCACGTG, for which the binding signal came out at 0.875 normalized occupancy.

Take CACGTGCC: the binding signal worked out at 0.732 normalized occupancy.

For the sequence ACACGTGC, the binding signal worked out at 0.766 normalized occupancy.

CACGTGGG: the binding signal was 0.757 normalized occupancy.

As for CCACGTGG, the binding signal worked out at 0.959 normalized occupancy.

As to ACACGTGT, the binding signal turned out to be 0.833 normalized occupancy.

On to AACACGTG, for which the binding signal is 0.784 normalized occupancy.

As for AGCACGTG, the binding signal is 0.947 normalized occupancy.

For ACACGTGG, the binding signal came to 0.895 normalized occupancy.

On to CACGTGCG, for which the binding signal was 0.798 normalized occupancy.
